Key:
Test in all cases: relative growth (AUC of 72 h growth curve relative to DMSO control, dAUC) (ratio); higher = more growth (less inhibition), active = hit call of the paper
Settings in all cases: 20 µM;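 active = growth AUC significantly below the DMSO wells by Dunnett test; inactive = the rest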
[1] = test system: Aeromonas 1 (Aeromonas sp. AE235)
Procedure, shortened: (§1)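 For relative growth (dAUC), the spline-integrated area under the growth curve was divided by the mean of the DMSO controls. Results were averaged over three biological replicates. Each replicate used a 1:100 dilution, into 96-well plates holding each chemical at 20 µM (1% DMSO), of isolates from Icelandic stream sediments and Silwood Park soil or whole sediment communities that had been grown to carrying capacity in Luria–Bertani medium. Plates were shaken briefly before each hourly A600 reading over 72 h.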

[2] = test system: Aeromonas 2 (Aeromonas sobria)
Procedure, shortened: as §1

[3] = test system: Aeromonas 3 (Aeromonas popoffii)
Procedure, shortened: as §1

[4] = test system: Argrobacterium 1 (Agrobacterium sp.)
Procedure, shortened: as §1

[5] = test system: Arthrobacter 1 (Arthrobacter humicola)
Procedure, shortened: as §1

[6] = test system: Arthrobacter 2 (Arthrobacter humicola)
Procedure, shortened: as §1

[7] = test system: Arthrobacter 3 (Arthrobacter sp.)
Procedure, shortened: as §1

Community 10 = test system: Community 10
Procedure, shortened: as §1

Community 4 = test system: Community 4
Procedure, shortened: as §1

Community 6 = test system: Community 6
Procedure, shortened: as §1

Community 7 = test system: Community 7
Procedure, shortened: as §1

Community 8 = test system: Community 8
Procedure, shortened: as §1

Community 9 = test system: Community 9
Procedure, shortened: as §1

[8] = test system: Flavobacterium 1 (Flavobacterium glaciei)
Procedure, shortened: as §1

[9] = test system: Flavobacterium 2 (Flavobacterium succinicans)
Procedure, shortened: as §1

[10] = test system: Hymenobacter 1 (Hymenobacter glaciei)
Procedure, shortened: as §1

[11] = test system: Microbacterium 1 (Microbacterium arborescens)
Procedure, shortened: as §1

[12] = test system: Neobacillus 1 (Neobacillus soli)
Procedure, shortened: as §1

[13] = test system: Oryzobacter 1 (Oryzobacter terrae)
Procedure, shortened: as §1

[14] = test system: Paenibacillus 1 (Paenibacillus castaneae)
Procedure, shortened: as §1

Measured: relative growth

COP(=S)(OC)SCN1C(=O)c2ccccc2C1=O
inactive: [1] 1.02 | [2] 1.03 | [3] 1.01 | [4] 0.987 | [5] 0.962 | [6] 0.748 | [7] 1.09 | Community 10 1 | Community 4 1.02 | Community 6 1.03 | Community 7 1.04 | Community 8 1.02 | Community 9 1.04 | [8] 0.982 | [9] 0.975 | [10] 1.02 | [11] 0.992 | [12] 1.03 | [13] 0.954 | [14] 1.06

CN(C)C(CSS(=O)(=O)O)CSS(=O)(=O)O
inactive: [1] 0.987 | [2] 0.976 | [3] 0.992 | [4] 0.997 | [5] 1.02 | [6] 1.04 | [7] 1.04 | Community 10 0.835 | Community 4 1.04 | Community 6 0.914 | Community 7 1 | Community 8 1.02 | Community 9 0.942 | [8] 1.09 | [9] 1 | [10] 1.07 | [11] 1.06 | [12] 1 | [13] 1.13 | [14] 0.935

COc1ccc(-c2ccccc2)cc1NNC(=O)OC(C)C
inactive: [1] 0.954 | [2] 0.947 | [3] 1.02 | [4] 0.937 | [5] 0.913 | [6] 0.87 | [7] 0.932 | Community 10 0.782 | Community 4 0.882 | Community 6 0.886 | Community 7 0.932 | Community 8 0.986 | Community 9 0.868 | [8] 0.888 | [9] 0.898 | [10] 0.987 | [11] 1.06 | [12] 0.89 | [13] 1.02 | [14] 0.873

Nc1c(Cl)c(F)nc(OCC(=O)O)c1Cl
inactive: [1] 0.974 | [2] 1 | [3] 0.991 | [4] 1.03 | [5] 1.1 | [6] 1.02 | [7] 0.991 | Community 10 0.976 | Community 4 1.07 | Community 6 1.01 | Community 7 1.01 | Community 8 1.04 | Community 9 1.03 | [8] 1.07 | [9] 0.993 | [10] 1.03 | [11] 1.02 | [12] 1.04 | [13] 1.01 | [14] 1.03

CN/C(=N/CC1CCOC1)N[N+](=O)[O-] (stereo not given)
inactive: [1] 1 | [2] 1.02 | [3] 1.05 | [4] 1.02 | [5] 1.01 | [6] 1.03 | [7] 0.998 | Community 10 0.953 | Community 4 1.09 | Community 6 1 | Community 7 1.01 | Community 8 1.03 | Community 9 1.04 | [8] 1.04 | [9] 1.02 | [10] 1.06 | [11] 1.02 | [12] 0.994 | [13] 0.957 | [14] 1.01

CCC(C)(C)C(=O)OC1=C(c2ccc(Cl)cc2Cl)C(=O)OC12CCCCC2
inactive: [1] 0.99 | [2] 0.957 | [3] 1 | [4] 1.01 | [5] 0.721 | [6] 0.892 | [7] 0.892 | Community 10 0.839 | Community 4 1.03 | Community 6 1.08 | Community 7 1.13 | Community 8 0.972 | Community 9 1.05 | [8] 0.794 | [9] 1.02 | [10] 1.01 | [11] 0.978 | [12] 1 | [13] 1.03 | [14] 0.964

OC(Cc1ccccc1Cl)(Cn1nc[nH]c1=S)C1(Cl)CC1 (stereo not given)
inactive: [1] 0.97 | [2] 0.986 | [3] 1.03 | [4] 1.01 | [5] 0.952 | [6] 1.04 | [7] 1.07 | Community 10 0.945 | Community 4 1.01 | Community 6 0.982 | Community 7 0.968 | Community 8 1.03 | Community 9 1.02 | [8] 1.09 | [9] 1 | [10] 1.01 | [11] 0.958 | [12] 1.05 | [13] 0.894 | [14] 1.01

CC1(C)C(C=C(Cl)Cl)C1C(=O)OCc1cccc(Oc2ccccc2)c1 (stereo not given)
inactive: [1] 1.03 | [2] 0.961 | [3] 0.99 | [4] 1.04 | [5] 1.12 | [6] 0.851 | [7] 0.987 | Community 10 0.824 | Community 4 0.922 | Community 6 0.94 | Community 7 1.08 | Community 8 0.975 | Community 9 0.932 | [8] 0.977 | [9] 0.958 | [10] 0.989 | [11] 0.987 | [12] 1.05 | [13] 1.14 | [14] 0.894

Reference: the supplement of paper PMC12067926
